Data as given in the supplement of paper PMC11732987, “Enantioselective OTUD7B fragment discovery through chemoproteomics screening and high-throughput optimisation” (Communications Chemistry, 2025).

target: T1, USP38 (UniProt Q8NB14); assay: log2 ratio of Biotin-Ahx-Ub-VS probe labelling (compound/DMSO); higher = less target engagement, active = hit call of the paper (q ≤ 0.05, log2 ratio ≤ -1); settings: compound concentration: 50uM; treatment time: 3 h
T1 sequence (whole entry): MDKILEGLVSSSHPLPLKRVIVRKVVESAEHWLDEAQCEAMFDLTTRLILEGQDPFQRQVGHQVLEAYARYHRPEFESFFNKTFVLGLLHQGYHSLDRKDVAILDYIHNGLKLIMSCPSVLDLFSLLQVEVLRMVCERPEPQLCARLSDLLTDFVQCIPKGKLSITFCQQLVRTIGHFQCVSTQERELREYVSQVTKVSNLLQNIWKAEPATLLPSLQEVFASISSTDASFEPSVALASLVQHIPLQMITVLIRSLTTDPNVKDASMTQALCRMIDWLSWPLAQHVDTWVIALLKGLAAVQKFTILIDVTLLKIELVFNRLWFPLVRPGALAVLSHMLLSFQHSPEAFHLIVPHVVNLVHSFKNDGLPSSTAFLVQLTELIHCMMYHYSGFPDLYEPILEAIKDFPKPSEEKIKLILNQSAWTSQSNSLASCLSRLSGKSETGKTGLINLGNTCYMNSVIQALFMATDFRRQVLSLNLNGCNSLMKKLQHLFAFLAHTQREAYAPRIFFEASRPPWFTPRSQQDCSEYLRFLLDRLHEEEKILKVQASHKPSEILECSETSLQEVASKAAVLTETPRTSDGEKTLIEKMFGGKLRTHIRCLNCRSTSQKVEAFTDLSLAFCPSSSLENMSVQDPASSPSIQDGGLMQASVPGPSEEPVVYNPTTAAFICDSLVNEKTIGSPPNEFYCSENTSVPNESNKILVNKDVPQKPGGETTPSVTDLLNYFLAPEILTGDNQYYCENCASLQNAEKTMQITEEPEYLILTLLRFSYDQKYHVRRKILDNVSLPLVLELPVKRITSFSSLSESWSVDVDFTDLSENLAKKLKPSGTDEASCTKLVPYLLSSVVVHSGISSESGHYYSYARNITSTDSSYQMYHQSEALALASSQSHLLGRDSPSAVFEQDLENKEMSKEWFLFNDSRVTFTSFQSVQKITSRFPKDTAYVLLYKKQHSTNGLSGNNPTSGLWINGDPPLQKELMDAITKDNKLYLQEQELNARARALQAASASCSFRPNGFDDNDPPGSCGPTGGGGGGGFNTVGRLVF
Experimental: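 Round 2 competitive ABPP in HEK293T lysate. Purified HTC-D2B compounds were tested at 50 and 200 µM for 3 h, followed by Biotin-Ahx-Ub-VS enrichment and diaPASEF LC-MS/MS. Values are the average log2 ratio (compound/DMSO) from an unpaired t-test (n=3 treated, n=26 DMSO).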

log2 ratio of Biotin-Ahx-Ub-VS probe labelling, inactive:
O=C(CCl)N1CCc2nocc2C1 -0.0321, Cc1ccccc1COc1cccc(CN(C)C(=O)CCl)c1 -0.192, O=C(CCl)N1CCc2nc(-c3ccccc3)ncc2C1 0.272, COc1cccc(CN(CCCc2ccccc2)C(=O)CCl)c1 -0.105, O=C(CCl)N1CCc2cc(Cl)c(Cl)cc2C1 0.253, O=C(CCl)N1Cc2sccc2C(O)C1 (stereo unspecified) 0.173, O=C(CCl)NC1CCCc2ccccc21 (stereo unspecified) 0.0146, Cl.Cl.O=C(CCl)N1CCc2nc(N3CCN(c4ccc(F)cc4)CC3)ncc2C1 0.202, O=C(CCl)NC1CCOc2ccc(Cl)cc21 (stereo unspecified) 0.126, O=C(CCl)N1CCc2scc(Br)c2C1 0.0294, O=C(CCl)N[C@H]1CCCc2ccccc21 0.0645, COc1ccc(CN(C)C(=O)CCl)cc1 0.023, O=C(CCl)NC(c1cccs1)C1CCCC1 (stereo unspecified) 0.192, O=C(CCl)NC1CCSc2ccccc21 (stereo unspecified) 0.05, CCCC1c2cc(OC)c(OC)cc2CCN1C(=O)CCl (stereo unspecified) -0.184, CCC1c2cc(Cl)c(OC)cc2CCN1C(=O)CCl (stereo unspecified) 0.207, CN(Cc1ccccc1)C(=O)CCl -0.0215, CN(Cc1cccc(Br)c1)C(=O)CCl 0.171

same assay, conditions: compound concentration: 200uM; treatment time: 3 h

log2 ratio of Biotin-Ahx-Ub-VS probe labelling, inactive:
O=C(CCl)N1CCc2nocc2C1 -0.473, Cc1ccccc1COc1cccc(CN(C)C(=O)CCl)c1 -0.383, O=C(CCl)N1CCc2nc(-c3ccccc3)ncc2C1 -0.407, COc1cccc(CN(CCCc2ccccc2)C(=O)CCl)c1 -0.679, O=C(CCl)N1CCc2cc(Cl)c(Cl)cc2C1 -0.962, O=C(CCl)N1Cc2sccc2C(O)C1 (stereo unspecified) -0.212, O=C(CCl)NC1CCCc2ccccc21 (stereo unspecified) -0.162, Cl.Cl.O=C(CCl)N1CCc2nc(N3CCN(c4ccc(F)cc4)CC3)ncc2C1 -0.918, O=C(CCl)NC1CCOc2ccc(Cl)cc21 (stereo unspecified) -0.261, O=C(CCl)N1CCc2scc(Br)c2C1 -0.844, O=C(CCl)N[C@H]1CCCc2ccccc21 -0.252, COc1ccc(CN(C)C(=O)CCl)cc1 -0.826, O=C(CCl)NC(c1cccs1)C1CCCC1 (stereo unspecified) -0.22, O=C(CCl)NC1CCSc2ccccc21 (stereo unspecified) -0.3, CCCC1c2cc(OC)c(OC)cc2CCN1C(=O)CCl (stereo unspecified) -0.48, CCC1c2cc(Cl)c(OC)cc2CCN1C(=O)CCl (stereo unspecified) -0.934, CN(Cc1ccccc1)C(=O)CCl -0.641, CN(Cc1cccc(Br)c1)C(=O)CCl -0.322
